Assay results as given in PubChem BioAssay (NCATS).
Inconclusive results are not listed. Calls of active or inactive are those of the source. Calls come from the whole dose curve; as a rule, active = well fitted activation curve with a large enough effect; inconclusive = small, poorly fitted or top-dose-only effect; inactive = flat fitted curve, though single readings scatter.

Assay: Validation screen for small molecules that induce DNA re-replication in SW480 colon adenocarcinoma cells (AID 504364); note: 0% is about no effect
Conditions: DNA re-replication phenotype (high-content imaging); series mostly up to 46.1 µM; activity (re-replication induction): at the top concentration
Summary of the method: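 Cells are treated 48 hr with test compound, stained 40 min with Hoechst at 37 C, and scanned for nuclear fluorescence; compounds inducing re-replication increase nuclei with elevated intensity.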

SMILES | activity (re-replication induction)
O=C(NCCNCC(O)COc1ccc(O)cc1)N1CCOCC1 (stereo not given) | -4.45% (inactive)
O=c1[nH]c(=O)n([C@H]2C[C@H](O)[C@@H](CO)O2)cc1/C=C/Br | -0.715% (inactive)
Cc1cc(C)c(NC(=O)C[C@H](CC(=O)O)c2cccc3ccccc23)c(C(=O)N2CCC3(CCCC3)CC2)c1 | -11.1% (inactive)
C[C@@](Cc1ccc(O)c(O)c1)(NN)C(=O)O | 9.02% (inactive)
Oc1ccc(/C=C/c2cc(O)cc(O)c2)cc1 | -11.7% (inactive)
